Where “and” joins values, the source holds several entries; their conditions need not be identical. Equal entries are not always repeated. Values without a mark were called inactive. Results filed as inconclusive are left out. Calls of active or inactive are those of the source. Unless noted, the call rests on the fitted dose curve; in most records, active means well fitted curve in the direction sought with a large enough effect in the repeat runs; inconclusive means weak or mixed curves; inactive means no such curve, though single readings can be large; an effect the other way counts as inactive or inconclusive.

Test [1] is described as follows: qHTS assay for small molecule agonists of the p53 signaling pathway (AID 651631; calls by dose curve; further: nearly all actives have a fitted effect of over 15% in size; further: potency means the concentration at half of the fitted maximal effect). Put shortly:
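Beta-lactamase reporter activity under p53 response elements was quantified in HCT-116 cells by FRET fluorescence, following 16 h incubation with test compounds at 37 °C and 2 h substrate development at room temperature.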
(qHTS replaces the single test concentration by a dilution series.)

Test [2] can be described thus: qHTS assay for small molecule disruptors of the mitochondrial membrane potential (AID 720635). Put shortly: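 HepG2 cells exposed to compound 1 hr at 37C, then Mito-MPS dye 30 min. Ratio read of aggregate (540/590 nm) versus monomer (490/535 nm) fluorescence.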
Test [3] concerns the target Glucocorticoid receptor (Homo sapiens) (UniProt P04150). In words: qHTS assay to identify small molecule antagonists of the glucocorticoid receptor (GR) signaling pathway (AID 720692; active means well fitted inhibition curve with a large enough effect in the signal ratio in the repeat runs, not every such curve was filed as active; the % refers to the signal ratio; further: potency means the concentration at half of the fitted maximal effect). Put shortly: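 Fluorescence from cleaved LiveBLAzer B/G FRET substrate reports GRE-driven beta-lactamase in HeLa cells; compounds are tested against 5 nM dexamethasone (final) over 18 h at 37 C, substrate incubation 2 h at room temperature.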

Test [4] concerns the target Androgen receptor (Homo sapiens) (UniProt P10275). Description: qHTS assay to identify small molecule antagonists of the androgen receptor (AR) signaling pathway (AID 743035; active means well fitted inhibition curve with a large enough effect in the signal ratio in the repeat runs, not every such curve was filed as active; the % refers to the signal ratio; further: potency means the concentration at half of the fitted maximal effect). The procedure, abridged:
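Cell line: GeneBLAzer AR-UAS-bla GripTite (HEK293). Stimulus: R1881 added after compound. Exposure: 16 h, 37C, 5% CO2. Readout: LiveBLAzer B/G FRET fluorescence after 2 h at room temperature.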

Test [5] shares this target. In words: qHTS assay to identify small molecule agonists of the androgen receptor (AR) signaling pathway (AID 743036; active means well fitted activation curve with a large enough effect in the signal ratio in the repeat runs, with a control signal flat, not every such curve was filed as active; the % refers to the signal ratio). The procedure, abridged:
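Following a 4 h settling period, AR-UAS-bla HEK293 cells were dosed with compounds for 16 h at 37C. A 2 h room-temperature incubation with LiveBLAzer B/G FRET substrate preceded the fluorescence measurement.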

For test [6] the target is unchanged. In words: qHTS assay to identify small molecule agonists of the androgen receptor (AR) signaling pathway using the MDA cell line (AID 743040; further: nearly all actives have a fitted effect of over 20% in size; further: potency means the concentration at half of the fitted maximal effect). The procedure, abridged: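 Human breast carcinoma MDA-kb2 reporter cells (MMTV-luc, AR/GR elements) were treated for 16 h at 37C in 0% CO2 following a 5 h settling period. Signal was quantified by ONE-Glo luminescence.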

For test [7] the target is unchanged. Description: qHTS assay to identify small molecule antagonists of the androgen receptor (AR) signaling pathway using the MDA cell line (AID 743042; further: nearly all actives have a fitted effect of over 55% in size). Put shortly:
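MDA-kb2 breast carcinoma cells carrying MMTV-luciferase (AR/GR responsive) were co-treated with compounds and the agonist R1881 for 16 h at 37C. Inhibition read as ONE-Glo luminescence; CellTiter-Fluor fluorescence measured in parallel for cytotoxicity.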

Test [8] is described as follows: qHTS assay to identify small molecule phospholipidosis (PLD) inducers (AID 1259344; active means well fitted curve in the direction sought with a large enough effect; an effect the other way counts as inactive or inconclusive). Put shortly: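 Quantitative HTS in HepG2: compound plus LipidTOX Red dye for 24 h, paraformaldehyde fixation with Hoechst 33342, widefield high-content imaging; amiodarone as positive and DMSO as negative control.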
Test [9] addresses Estrogen receptor (Homo sapiens) (UniProt P03372). In words: qHTS assay to identify small molecule antagonists of the estrogen receptor alpha (ER-alpha) signaling pathway (AID 743069; active means well fitted curve in the direction sought with a large enough effect in the signal ratio in the repeat runs, not every such curve was filed as active; the % refers to the signal ratio). Put shortly:
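Reporter cells (ER-alpha-bla, HEK293 background) are conditioned overnight in stripped-serum medium (2% charcoal-stripped FBS). Compound and 17beta-estradiol exposure runs 18 hr at 37C, 5% CO2.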

A short description of test [10]: Caspase-3/7 induction in HepG2 cells by small molecules, qHTS assay (AID 1346978). Further: nearly all actives have a fitted effect of over 15% in size. The procedure, abridged:
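Wild-type HepG2 cells, 2,000/well, settled 5 hr at 37 C and 5% CO2, then compound-treated for 17 hr; caspase-3/7 activity read by luminescent Caspase-Glo 3/7 after 30 min at room temperature.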

Test [11] addresses Acetylcholinesterase (Homo sapiens) (UniProt P22303). In words: Acetylcholinesterase (AChE) small molecule antagonists: enzyme-based qHTS assay with human liver microsomes (AID 1347399; calls by dose curve; further: nearly all actives have a fitted effect of over 60% in size). To be noted: Potency: qHTS inhibition; outcome: qHTS inhibition. The procedure, abridged:
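Recombinant human AChE (50 mU/mL in the enzyme mix) and human liver microsomes (0.25 mg/mL final) were preincubated with compound and NADPH (0.25 mg/mL final) for 30 min at 37 C. Acetylthiocholine/DTNB was then added; thiocholine was read colorimetrically after 10 min at room temperature.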

A short description of test [12]: qHTS assay for small molecule activators of the heat shock response signaling pathway (AID 743210; active means well fitted activation curve with a large enough effect in the signal ratio in the repeat runs, with a control signal flat, not every such curve was filed as active; the % refers to the signal ratio;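 further: HeLa cells with beta-lactamase reporter driven by heat shock elements; series mostly up to about 63 µM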). The procedure, abridged: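 Quantitative high-throughput format using an engineered HeLa line in which heat shock response elements drive beta-lactamase; after 5 h with compound, cells received a B/G FRET substrate and fluorescence was read.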
Test [13] has as its target Nuclear receptor subfamily 1 group I member 2 (Rattus norvegicus) (UniProt Q9R1A7). Description: Rat pregnane X receptor (rPXR) activation by small molecules, qHTS assay (AID 1346983). Further: nearly all actives have a fitted effect of over 20% in size. To be noted: rPXR luciferase reporter cells, One-Glo luminescence, 24 h; max activation: hits give high values. Put shortly:
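Cell-based rPXR activation assay: rPXR cells, 2,000 per well, rested 5hr at 37 C, then exposed to compounds in DMSO for 24 hr at 37 C. Luciferase activity read by One-Glo luminescence after 30 min at room temperature.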

Test [14] concerns the target Nuclear receptor subfamily 1 group I member 2 (Homo sapiens) (UniProt O75469). In words: Human pregnane X receptor (PXR) activation by small molecules, qHTS assay (AID 1346985). Further: nearly all actives have a fitted effect of over 40% in size. The procedure, abridged:
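DPX-2 cells (HepG2 co-transfected with a PXR response element and a CYP3A4-promoter luciferase construct) were seeded at 2,000 per well, rested 5 hr at 37C, then exposed to DMSO-dissolved compounds for 24 hr. Activation was read as luciferase luminescence.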

The target of test [15] is Peroxisome proliferator-activated receptor delta (Homo sapiens) (UniProt Q03181). In words: qHTS assay to identify small molecule agonists of the peroxisome proliferator-activated receptor delta (PPARd) signaling pathway (AID 743212; calls by dose curve;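 further: HEK293H cells with PPARd UAS beta-lactamase reporter GeneBLAzer system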). The procedure, abridged: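 Quantitative high-throughput agonist screen in a HEK293H beta-lactamase reporter line under UAS control. Compounds in DMSO, at 37 C. Fluorescence read after 2 h with FRET substrate at room temperature.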
On the % scale 0 is the no-effect control and ±100 the full control effect.

Chain of Acetylcholinesterase (Homo sapiens) (P22303 whole entry, looked up): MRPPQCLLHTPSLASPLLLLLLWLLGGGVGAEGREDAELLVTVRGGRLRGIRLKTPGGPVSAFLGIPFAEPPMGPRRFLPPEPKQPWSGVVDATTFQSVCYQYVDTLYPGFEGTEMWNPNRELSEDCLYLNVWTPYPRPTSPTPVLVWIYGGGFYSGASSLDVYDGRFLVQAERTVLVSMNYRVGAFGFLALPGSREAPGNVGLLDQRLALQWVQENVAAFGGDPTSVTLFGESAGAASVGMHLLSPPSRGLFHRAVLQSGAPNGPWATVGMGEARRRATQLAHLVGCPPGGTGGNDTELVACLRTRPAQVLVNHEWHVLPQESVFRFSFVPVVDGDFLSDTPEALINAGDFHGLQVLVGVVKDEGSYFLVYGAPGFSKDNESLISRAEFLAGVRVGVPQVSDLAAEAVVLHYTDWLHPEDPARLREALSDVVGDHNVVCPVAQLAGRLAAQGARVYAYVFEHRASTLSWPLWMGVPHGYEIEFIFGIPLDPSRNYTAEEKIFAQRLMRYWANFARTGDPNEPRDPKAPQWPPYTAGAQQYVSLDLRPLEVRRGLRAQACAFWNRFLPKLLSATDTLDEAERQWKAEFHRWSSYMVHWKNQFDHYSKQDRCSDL
Chain of Androgen receptor (Homo sapiens) (P10275 whole entry, looked up): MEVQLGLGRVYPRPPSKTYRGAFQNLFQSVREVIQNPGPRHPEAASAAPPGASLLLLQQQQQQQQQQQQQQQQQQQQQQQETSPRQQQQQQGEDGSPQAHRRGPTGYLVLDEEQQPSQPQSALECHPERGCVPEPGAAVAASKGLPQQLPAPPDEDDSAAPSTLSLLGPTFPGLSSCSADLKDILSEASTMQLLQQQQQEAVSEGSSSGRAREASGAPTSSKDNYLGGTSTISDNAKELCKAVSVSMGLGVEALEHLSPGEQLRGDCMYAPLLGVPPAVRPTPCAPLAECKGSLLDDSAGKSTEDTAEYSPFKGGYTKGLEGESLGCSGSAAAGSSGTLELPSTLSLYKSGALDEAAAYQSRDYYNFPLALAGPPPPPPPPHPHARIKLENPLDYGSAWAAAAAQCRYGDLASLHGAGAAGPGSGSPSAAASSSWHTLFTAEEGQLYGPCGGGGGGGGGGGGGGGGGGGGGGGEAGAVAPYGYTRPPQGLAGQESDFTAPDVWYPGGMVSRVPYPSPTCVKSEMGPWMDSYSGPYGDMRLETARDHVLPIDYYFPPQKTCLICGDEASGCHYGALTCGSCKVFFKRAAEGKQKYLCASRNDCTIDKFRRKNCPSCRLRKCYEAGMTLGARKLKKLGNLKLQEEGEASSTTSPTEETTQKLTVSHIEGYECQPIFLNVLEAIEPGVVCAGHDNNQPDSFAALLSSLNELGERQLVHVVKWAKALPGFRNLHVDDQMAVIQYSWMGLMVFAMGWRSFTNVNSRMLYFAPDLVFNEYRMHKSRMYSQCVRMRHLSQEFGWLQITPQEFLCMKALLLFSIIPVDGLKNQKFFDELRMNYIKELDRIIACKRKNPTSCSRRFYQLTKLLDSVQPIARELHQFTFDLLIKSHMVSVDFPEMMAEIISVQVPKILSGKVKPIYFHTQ
Chain of Glucocorticoid receptor (Homo sapiens) (P04150 whole entry, looked up): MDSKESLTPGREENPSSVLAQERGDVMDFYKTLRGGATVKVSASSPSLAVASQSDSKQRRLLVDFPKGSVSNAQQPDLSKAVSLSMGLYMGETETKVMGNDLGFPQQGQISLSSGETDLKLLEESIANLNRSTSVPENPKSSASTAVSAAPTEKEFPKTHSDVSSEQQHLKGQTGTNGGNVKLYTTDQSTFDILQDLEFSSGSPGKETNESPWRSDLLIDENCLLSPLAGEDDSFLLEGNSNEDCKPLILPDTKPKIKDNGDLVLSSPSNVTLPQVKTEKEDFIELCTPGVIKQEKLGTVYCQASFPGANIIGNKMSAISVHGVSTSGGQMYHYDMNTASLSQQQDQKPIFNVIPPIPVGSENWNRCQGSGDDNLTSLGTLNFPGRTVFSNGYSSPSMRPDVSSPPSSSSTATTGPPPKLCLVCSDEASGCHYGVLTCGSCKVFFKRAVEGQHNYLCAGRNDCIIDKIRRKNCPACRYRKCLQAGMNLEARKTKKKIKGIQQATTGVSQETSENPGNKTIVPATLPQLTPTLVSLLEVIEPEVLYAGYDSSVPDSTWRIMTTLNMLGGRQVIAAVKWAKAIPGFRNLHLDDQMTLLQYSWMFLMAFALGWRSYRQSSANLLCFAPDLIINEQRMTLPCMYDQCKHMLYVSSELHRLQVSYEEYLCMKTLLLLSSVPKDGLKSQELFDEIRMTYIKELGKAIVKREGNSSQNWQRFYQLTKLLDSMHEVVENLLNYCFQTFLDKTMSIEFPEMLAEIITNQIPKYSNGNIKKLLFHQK
Chain of Estrogen receptor (Homo sapiens) (P03372 whole entry, looked up): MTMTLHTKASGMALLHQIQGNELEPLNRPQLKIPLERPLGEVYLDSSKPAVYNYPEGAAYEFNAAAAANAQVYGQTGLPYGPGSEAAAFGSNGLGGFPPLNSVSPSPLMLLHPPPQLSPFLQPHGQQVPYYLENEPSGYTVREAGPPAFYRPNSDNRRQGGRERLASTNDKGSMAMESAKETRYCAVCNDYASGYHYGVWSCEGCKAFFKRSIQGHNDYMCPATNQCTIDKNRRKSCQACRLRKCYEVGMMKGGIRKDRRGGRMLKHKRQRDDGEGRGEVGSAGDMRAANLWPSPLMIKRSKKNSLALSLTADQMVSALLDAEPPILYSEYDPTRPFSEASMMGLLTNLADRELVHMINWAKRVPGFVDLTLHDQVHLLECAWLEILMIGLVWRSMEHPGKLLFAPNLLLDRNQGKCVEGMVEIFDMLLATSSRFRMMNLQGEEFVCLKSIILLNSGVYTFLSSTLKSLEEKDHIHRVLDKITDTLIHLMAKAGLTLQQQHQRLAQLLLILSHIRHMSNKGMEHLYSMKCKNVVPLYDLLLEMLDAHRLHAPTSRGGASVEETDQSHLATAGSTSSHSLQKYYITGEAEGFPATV
Chain of Nuclear receptor subfamily 1 group I member 2 (Rattus norvegicus) (Q9R1A7 whole entry, looked up): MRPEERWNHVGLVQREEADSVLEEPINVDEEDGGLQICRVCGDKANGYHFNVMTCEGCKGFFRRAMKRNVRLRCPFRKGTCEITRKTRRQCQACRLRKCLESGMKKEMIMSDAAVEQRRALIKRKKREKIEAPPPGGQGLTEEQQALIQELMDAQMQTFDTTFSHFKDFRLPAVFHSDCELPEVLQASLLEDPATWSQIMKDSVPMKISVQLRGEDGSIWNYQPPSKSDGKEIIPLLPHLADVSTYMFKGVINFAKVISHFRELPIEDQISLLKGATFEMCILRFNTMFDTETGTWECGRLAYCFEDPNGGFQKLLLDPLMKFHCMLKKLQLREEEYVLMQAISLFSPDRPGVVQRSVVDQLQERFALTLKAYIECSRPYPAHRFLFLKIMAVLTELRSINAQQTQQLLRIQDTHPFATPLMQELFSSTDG
Chain of Peroxisome proliferator-activated receptor delta (Homo sapiens) (Q03181 whole entry, looked up): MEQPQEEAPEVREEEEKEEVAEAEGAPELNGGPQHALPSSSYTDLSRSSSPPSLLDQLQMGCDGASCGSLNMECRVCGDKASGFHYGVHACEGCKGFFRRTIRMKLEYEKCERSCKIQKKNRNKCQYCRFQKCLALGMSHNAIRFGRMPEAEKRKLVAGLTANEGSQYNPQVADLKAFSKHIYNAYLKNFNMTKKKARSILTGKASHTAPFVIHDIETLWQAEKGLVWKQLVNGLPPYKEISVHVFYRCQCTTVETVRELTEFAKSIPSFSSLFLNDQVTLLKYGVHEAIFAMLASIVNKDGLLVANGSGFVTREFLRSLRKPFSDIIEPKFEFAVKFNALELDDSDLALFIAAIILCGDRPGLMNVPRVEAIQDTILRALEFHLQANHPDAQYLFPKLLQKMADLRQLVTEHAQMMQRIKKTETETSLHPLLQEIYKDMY

In the case of `O=C(O)CCCO`, the Potency entry in test [1], in [2], in test [3], in [4], in test [5] and in test [6] was “inactive” in each case. In addition, the Potency result in test [7] and in test [8] was “inactive” in each case.

Turning to `CN[C@@]1(c2ccccc2Cl)CCCCC1=O`, the Potency entry in [1] and in test [3] was “inactive” throughout. Besides, the PLD induction in test [8] is -4.46% [at 7.66 µM].

As for `C[C@]12CC[C@@H]3c4ccc(OC(=O)N(CCCl)CCCl)cc4CC[C@H]3[C@@H]1CC[C@@H]2OP(=O)(O)O`, the Potency in test [1] was 7.5 µM (active) and 29.8 µM (active); in [4], 10.7 µM (active) and 19 µM (active); in test [6], 5.31 µM (active) and 10.6 µM (active). In addition, the Potency result in [2], in test [3], in [7] and in test [8] was “inactive” throughout.

Turning to `CN1C(=O)CC(=O)N(c2ccccc2)c2cc(Cl)ccc21`, the Potency entry in test [1], in test [2], in [3], in test [9] and in test [8] was “inactive” each time.

Regarding `Clc1cc(Cl)c(Cl)cc1Cl`, the Potency entry in test [10] and in [11] was “inactive” throughout.

`Cc1c(N)cccc1N`: the Potency result in [10] and in test [11] was “inactive” each time.

As to `COc1ccc(OC)c(C[C@H](C)N)c1`, the Potency entry in test [2] and in test [8] was “inactive” throughout.

For `C[N+](C)(C)CCCCCCCCCC[N+](C)(C)C`, the Potency entry in [3], in test [12], in test [10] and in [11] was “inactive” each time.

With `Cc1nnc2n1-c1sc(Br)cc1C(c1ccccc1Cl)=NC2`, the Potency in test [3] is 10.7 µM (active); in [4] it was 8.49 µM (active). In addition, the Potency result in test [5], in test [6], in test [7] and in test [8] was “inactive” each time.

In the case of `C[C@@H](N)C(=O)c1ccccc1`, the Potency result in [2], in test [3], in [4], in test [5], in test [6] and in [7] was “inactive” throughout. The Potency result in test [8] is “inactive”.

As to `CC(C)(O)[C@@H]1[C@H]2OC(=O)[C@@H]1[C@]1(O)C[C@H]3O[C@]34C(=O)O[C@H]2[C@]14C`, the Potency entry in [1], in [3] and in [14] was “inactive” each time. For the same compound, the max activation in test [13] is -2.48%.

As to `CC(=O)Oc1ccc2c3c1O[C@H]1[C@@H](OC(C)=O)C=C[C@H]4[C@@H](C2)N(C)CC[C@@]341`, the Potency result in [1], in test [2], in [3], in [9] and in [14] was “inactive” in each case. Moreover, the max activation in test [13] is 0.899%.

`CC(C)C[C@H]1C(=O)N2CCC[C@H]2[C@]2(O)O[C@](NC(=O)[C@@H]3C[C@@H]4c5cccc6[nH]cc(c56)C[C@H]4N(C)C3)(C(C)C)C(=O)N12`: the Potency entry in [1], in [9] and in test [8] was “inactive” throughout.

Consider `Cc1ccc(C)cc1`, for which the Potency result in [1], in [10] and in [11] was “inactive” throughout.

Consider `C=CCOc1c(Br)cc(C(C)(C)c2cc(Br)c(OCC=C)c(Br)c2)cc1Br`, for which the Potency result in test [1], in test [3], in test [10] and in [11] was “inactive” each time. Moreover, in [15], the outcome was inactive.

As to `Clc1cc(Cl)c(-c2c(Cl)c(Cl)cc(Cl)c2Cl)cc1Cl`, the Potency entry in [10] and in [11] was “inactive” each time.

Source of the values: PubChem BioAssay (Tox21).
